Bioassay records from PubChem BioAssay.
H9c2 TAG inh: inhibitors of triacylglycerol accumulation; H9c2 cells, Nile Red lipid (TAG) fluorescence; cells loaded with 200 µM oleic acid; inhibition, % at 12.5 µM; 230,000 compounds, 0.66% hits; AID 651582;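 active means pattern-corrected inhibition of lipid staining of at least 50% with the nuclear-stain viability signal not falling by more than 50%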
697 NFkB inh: inhibitors of the PMA/ionomycin-induced NF-kB reporter in 697 B cells; 697 B-cell NF-kB luciferase reporter, 16 h; inhibition, % at 4 µM; 330,000 compounds, 0.33% hits; AID 435022; in the data active means inhibition above about 35%
Gli-Sufu antag: Gli-Sufu pathway antagonism; Sufu-KO-LIGHT fibroblasts, Gli luciferase reporter luminescence; inhibition, % at 5 µM; 340,000 compounds, 0.74% hits; AID 588413;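 active means inhibition above about 55%, limit read from the data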
Cardio protect: protects H9c2 cardiomyocytes from peroxide injury; H2O2 injury protection, ATPLite, 2 h; protection from H2O2 cell death, % at 20 µM; 360,000 compounds, 0.63% hits;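 active means compounds giving at least 50% protection of heart cells from peroxide-induced death in the single-dose screen, raw or plate-pattern-corrected value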
Jurkat NFkB inh: inhibitors of the PMA/ionomycin-induced NF-kB reporter in Jurkat cells. PMA/ionomycin-induced NF-kB luciferase reporter, luminescence. inhibition, % at 4 µM. 330,000 compounds, 0.53% hits; in the data active means inhibition above about 50%
NR2F2 inh: blocks human COUP-TFII nuclear receptor; HEK293T NGFI-A luciferase reporter, luminescence; P24468; 370,000 compounds, 0.7% hits; AID 686940; inhibition, % at 8.6 µM;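 active means inhibition above a per-plate cutoff, mean inhibition of test wells between control levels plus 3 SD, cut at about 38% in these data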;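 further: cells cotransfected with COUP-TFII expression vector driving the NGFI-A reporter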
Target sequence (P24468 whole entry, looked up): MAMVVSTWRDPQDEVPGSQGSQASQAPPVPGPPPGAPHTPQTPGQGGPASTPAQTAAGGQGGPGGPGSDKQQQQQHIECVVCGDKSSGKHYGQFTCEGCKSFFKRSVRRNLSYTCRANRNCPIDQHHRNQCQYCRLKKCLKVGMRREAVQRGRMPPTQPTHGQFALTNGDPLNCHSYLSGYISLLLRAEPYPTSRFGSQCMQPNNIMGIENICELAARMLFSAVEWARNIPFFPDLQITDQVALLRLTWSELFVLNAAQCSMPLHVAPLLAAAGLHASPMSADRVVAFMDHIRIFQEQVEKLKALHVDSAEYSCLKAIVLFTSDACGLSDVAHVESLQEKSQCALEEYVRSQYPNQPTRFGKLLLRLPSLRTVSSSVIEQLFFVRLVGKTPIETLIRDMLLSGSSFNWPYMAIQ
VP16 Luc counter: inhibits VP16 reporter, flagging COUP-TFII antagonist hits; HEK293 Gal4-VP16 luciferase reporter, luminescence; inhibition, % at 8.5 µM; AID 687007; 2,500 compounds, 25% hits; shares compounds with NR2F2 inh; in the data active means inhibition above about 13%
COUP-TFII conf: confirmation of human COUP-TFII (NR2F2) inhibitors. 2,500 compounds, 45% hits. inhibition, % at 8.5 µM. HEK293 NGFI-A luciferase reporter, luminescence. AID 687008. shares compounds with NR2F2 inh;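 active means mean inhibition over three repeats above a set limit taken from the earlier primary screen, cut at about 38% in these data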
Numbers stand for hits. A selection: hits, their analogues and other compounds. The true share with any hit is near 2.6%.

FC(F)(F)c1ccc(-c2nc3ccccc3s2)cc1 was read as Cardio protect inactive and NR2F2 inh inactive.
Screening COc1ccc(Nc2cccccc2=O)cc1 returned H9c2 TAG inh inactive, 697 NFkB inh inactive, Gli-Sufu antag inactive, Cardio protect inactive, Jurkat NFkB inh inactive and NR2F2 inh inactive.
For Cc1cccc(NC(=O)CC2C(=O)NCCN2C(=S)Nc2ccccc2)c1 (stereo not drawn) the results were 697 NFkB inh inactive, Gli-Sufu antag inactive, Cardio protect inactive, Jurkat NFkB inh inactive and NR2F2 inh inactive.
`O=C(CCN1C(=O)/C(=C/c2ccccc2Cl)SC1=S)NNC(=O)c1cccnc1` gave H9c2 TAG inh inactive, 697 NFkB inh inactive, Gli-Sufu antag inactive, Cardio protect inactive, Jurkat NFkB inh inactive and NR2F2 inh inactive.
CCN(CC)S(=O)(=O)c1ccc(NC(=O)Nc2cccc(C(F)(F)F)c2)cc1 was read as H9c2 TAG inh inactive, 697 NFkB inh inactive, Gli-Sufu antag inactive, Cardio protect inactive, Jurkat NFkB inh inactive, NR2F2 inh 75, VP16 Luc counter inactive and COUP-TFII conf inactive.
For C#Cc1ccc(NC(=O)C2(C)CCN2C(=O)Cc2ccc(C(C)(C)C)cc2)cc1 (stereo not drawn) the results were H9c2 TAG inh inactive, Cardio protect inactive, NR2F2 inh 61, VP16 Luc counter inactive and COUP-TFII conf 43.
COc1cccc(CNc2nc(NCC3CC3)nc3ccsc23)c1OC was read as H9c2 TAG inh inactive, Cardio protect inactive, NR2F2 inh 59, VP16 Luc counter inactive and COUP-TFII conf inactive.
Nc1c(Cl)ncnc1NCCc1ccc(O)cc1 was read as H9c2 TAG inh inactive, 697 NFkB inh inactive, Gli-Sufu antag inactive, Cardio protect inactive, Jurkat NFkB inh inactive, NR2F2 inh 47, VP16 Luc counter inactive and COUP-TFII conf inactive.
For O=C(Nc1ccc(S(=O)(=O)N2CCCC2)cc1)c1ccc(CN2CCOCC2)cc1 the results were H9c2 TAG inh inactive, 697 NFkB inh inactive, Gli-Sufu antag inactive, Cardio protect inactive, Jurkat NFkB inh inactive, NR2F2 inh 63.3, VP16 Luc counter inactive and COUP-TFII conf 48.5.
Screening O=C(NCc1cccnc1)/C(=C\c1ccc(-c2ccc(Br)cc2)o1)S(=O)(=O)c1ccccc1 returned 697 NFkB inh inactive, Gli-Sufu antag inactive, Cardio protect inactive, Jurkat NFkB inh inactive, NR2F2 inh 56, VP16 Luc counter 44 and COUP-TFII conf 48.
`CN(C)S(=O)(=O)Oc1cccc(C(=O)Nc2ccccc2Cl)c1` gave H9c2 TAG inh inactive, 697 NFkB inh inactive, Gli-Sufu antag inactive, Cardio protect inactive, Jurkat NFkB inh inactive and NR2F2 inh inactive.
`COc1cccc(S(=O)(=O)NCc2ccc(C(=O)Nc3ccc(Cl)c(Cl)c3)cc2)c1` gave H9c2 TAG inh inactive, 697 NFkB inh inactive, Gli-Sufu antag inactive, Cardio protect inactive, Jurkat NFkB inh inactive, NR2F2 inh 64, VP16 Luc counter inactive and COUP-TFII conf inactive.
COc1ccc2nc(NC(=O)C3CCN(S(=O)(=O)c4cccs4)CC3)sc2c1 was read as 697 NFkB inh inactive, Gli-Sufu antag inactive, Cardio protect inactive, Jurkat NFkB inh inactive, NR2F2 inh 48, VP16 Luc counter inactive and COUP-TFII conf inactive.
`Cc1ccc(NC(=O)C2CCN(S(=O)(=O)c3c(C)noc3/C=C/c3ccco3)CC2)nc1` gave 697 NFkB inh inactive, Gli-Sufu antag inactive, Cardio protect inactive, Jurkat NFkB inh inactive, NR2F2 inh 39.0, VP16 Luc counter inactive and COUP-TFII conf inactive.
Screening COc1ccc2[nH]c(=O)c3c(c2c1)OC(C)(C)C=C3 returned H9c2 TAG inh inactive, 697 NFkB inh inactive, Gli-Sufu antag inactive, Cardio protect inactive, Jurkat NFkB inh inactive, NR2F2 inh 44, VP16 Luc counter inactive and COUP-TFII conf inactive.
For COCCNC(=O)c1c(N)n(-c2ccccc2)c2nc3ccccc3nc12 the results were 697 NFkB inh inactive, Gli-Sufu antag inactive, Cardio protect inactive, Jurkat NFkB inh inactive and NR2F2 inh inactive.
For CN(CC(=O)Nc1ccc(Cl)cc1)C(=O)c1cccc(S(=O)(=O)N2CCN(Cc3ccccc3)CC2)c1 the results were H9c2 TAG inh inactive, 697 NFkB inh inactive, Gli-Sufu antag inactive, Cardio protect inactive, Jurkat NFkB inh inactive, NR2F2 inh 37.5, VP16 Luc counter inactive and COUP-TFII conf inactive.
O=C(C1CCC(CNS(=O)(=O)c2cccs2)CC1)N1CCCCC1 (stereo not drawn) was read as H9c2 TAG inh inactive, 697 NFkB inh inactive, Gli-Sufu antag inactive, Cardio protect inactive, Jurkat NFkB inh inactive and NR2F2 inh inactive.
Screening O=S(=O)(NCc1cn2ccsc2n1)c1ccc(Oc2ccccc2)cc1 returned 697 NFkB inh inactive, Gli-Sufu antag inactive, Cardio protect inactive, Jurkat NFkB inh inactive, NR2F2 inh 42, VP16 Luc counter inactive and COUP-TFII conf inactive.
FC(F)(F)c1cccc(N2CCN(C(=S)Nc3nccc4ccccc34)CC2)c1 was read as NR2F2 inh inactive.
O=S(=O)(c1ccccc1F)n1c(CN2CCOCC2)nc2ccccc21 was read as NR2F2 inh inactive.
`CSc1ccccc1CNc1nc(NCC2CC2)nc2ccsc12` gave H9c2 TAG inh inactive, Cardio protect inactive, NR2F2 inh 53, VP16 Luc counter inactive and COUP-TFII conf inactive.
`Cc1cccc(Oc2ccccc2NC(=O)CSCC(=O)Nc2cc(C)on2)c1` gave H9c2 TAG inh inactive, 697 NFkB inh inactive, Gli-Sufu antag inactive, Cardio protect inactive, Jurkat NFkB inh inactive and NR2F2 inh inactive.
`N#CC1(NC(=O)COC(=O)CN2C(=O)c3ccccc3C2=O)CCCCC1` gave H9c2 TAG inh inactive, 697 NFkB inh inactive, Gli-Sufu antag inactive, Cardio protect inactive, Jurkat NFkB inh inactive and NR2F2 inh inactive.
For Cc1ccc(Cl)cc1N1CCN(C(=O)CN(C2CCCCC2)S(C)(=O)=O)CC1 the results were H9c2 TAG inh inactive, 697 NFkB inh inactive, Gli-Sufu antag inactive, Cardio protect inactive, Jurkat NFkB inh inactive, NR2F2 inh 40.1, VP16 Luc counter inactive and COUP-TFII conf inactive.
Cc1cc(N2CCN(C/C=C/c3ccccc3)CC2)n2ncnc2n1 was read as 697 NFkB inh inactive, Gli-Sufu antag inactive, Cardio protect inactive, Jurkat NFkB inh inactive, NR2F2 inh 40, VP16 Luc counter inactive and COUP-TFII conf inactive.
For CC(C)C[C@H]1COc2cc(N3CCSCC3)ccc2S(=O)(=O)N1C the results were NR2F2 inh inactive.
`COC(=O)c1cc(N/C(N)=N/c2nc(C)cc(C)n2)cc(C(=O)OC)c1` gave H9c2 TAG inh inactive, Cardio protect inactive, NR2F2 inh 42.4, VP16 Luc counter inactive and COUP-TFII conf inactive.
